# Results: PubChem BioAssay AID2314 (National Center for Advancing Translational Sciences (NCATS), 2010)
# Where “and” joins values, the source holds several entries; their conditions need not be identical. Identical values can stand only once. The campaign covered roughly 300,000 compounds. About 37,000 (12%) were called active. No stated cut-off is given here; in the data, active means max response mostly above about 13% (no sharp cut-off); inactive means mostly below about 14%. The entries come from a sample that favours actives as a whole.
# Assay: Cycloheximide Counterscreen for Small Molecule Inhibitors of Shiga Toxin; further: read at 38.3 µM for the half of the compounds with a filed dose; 0% is about no effect
# Settings: cell reporter, cycloheximide protein synthesis inhibition counterscreen; hits give high values
row,SMILES,max response
1,O=C(N/N=C\c1ccc(-c2ccc(Cl)c(Cl)c2)o1)C(=O)N1CCCC1,-1.36% (inactive)
2,O=C(NCc1ccco1)c1ccc([N+](=O)[O-])cc1Cl,-2.66% (inactive)
3,N#CC(C#N)=CN=c1ccn(Cc2ccc(Cl)cc2Cl)cc1,-0.809% (inactive)
4,CCCCn1c(=S)[nH]c2cc(S(=O)(=O)N3CCCCC3)ccc21,-3.25% (inactive)
5,Cc1cc(=O)[nH]c(N/N=C/c2ccc3c(c2)OCCO3)n1,38.7% (inactive)
6,Cc1cccc(-c2nc(CS(=O)CC(=O)NC(C)CCc3ccccc3)c(C)o2)c1 (stereo not given),-0.794% (inactive)
7,CCOC(=O)C(C)n1cnc2sc(C)c(C)c2c1=O (stereo not given),-0.534% (inactive)
8,CC(NCc1cccs1)C(=O)Nc1cc(Cl)cc(Cl)c1 (stereo not given),-2.66% (inactive)
9,COc1ccc(CCNC(=O)C(Sc2ccccn2)c2ccccc2)cc1OC (stereo not given),-1.92% (inactive)
10,CCN(CC(=O)Nc1ccccc1OC)C(=O)Cn1cnc2ccccc2c1=O,1.69% (inactive)
11,O=C1CCC(C(=O)N2CCN(c3ccccc3Cl)CC2)CN1CC1CCCCC1 (stereo not given),9.87% (inactive)
12,O=C(Nc1ccc(S(=O)(=O)N2CCCC2)cc1Cl)C1=COCCO1,-1.75% (inactive)
13,CN1/C(=C\C(=O)c2oc3ccccc3c2N)C(C)(C)c2ccccc21,5.01% (inactive)
14,Clc1ccc(-n2nnnc2-c2cnc(-c3ccccn3)nc2-c2cccs2)cc1,-3.52% (inactive)
15,COc1cc(C2OC(c3cc(OC)c(OC)c(OC)c3)C(C)C2C)cc(OC)c1OC (stereo not given),8.36% (inactive)
16,Cc1ccc(NC(=O)OCc2cncs2)cc1,28.5% (active)
17,CCOCCCNCc1cc(Br)ccc1OCC,1.32% (inactive)
18,CC1CC(C)CN(CCCNC(=O)Cn2ncc3c([nH]c4ccccc43)c2=O)C1 (stereo not given),-2.29% (inactive)
19,O=C(Cc1ccc(Br)cc1)NCCN1CCOCC1,-13% (inactive)
20,CC(C)Oc1c(Br)cc(Br)cc1/C=N/NC(N)=S,-0.405% (inactive)
21,CN1C(=O)/C(=C/c2ccc(C(=O)NC3CCCC3)cc2)Oc2ccccc21,7.07% (inactive)
22,CCn1c(SCc2ccccc2)nc2cc(OC)c(OC)cc2c1=O,0.431% (inactive)
23,O=[N+]([O-])c1cccc(/C=N/Nc2ncc(Br)cn2)c1,29.2% (active)
24,CN(C)c1ccc(Nc2c3c4c(cccc4n(C)c2=O)C(=O)c2ccccc2-3)cc1,3.88% (inactive)

row,SMILES,max response
1,O=C(C1CC(=O)N(c2ccc(F)cc2)C1)N1CCN(c2ccccc2)CC1 (stereo not given),-1.52% (inactive)
2,O=C(Nc1cc(C(F)(F)F)ccc1Cl)c1cc(C2CC2)on1,-4.3% (inactive)
3,OC(CNCC1CCCO1)Cn1c2ccc(Br)cc2c2cc(Br)ccc21 (stereo not given),-6.3% (inactive)
4,COc1ccc(CC(NC(C)=O)C(=O)NC2CCN(C(=O)C3CC3)CC2)cc1OC (stereo not given),-7.16% (inactive)
5,Oc1ccc(-n2nnnc2SCc2c(F)cccc2Cl)cc1,-2.8% (inactive)
6,O=S(=O)(c1cccc(S(=O)(=O)N2CCC(n3nnc4ccccc43)CC2)c1)N1CCCCC1,-11.1% (inactive)
7,O=C(Nc1nnc(C2CC2)s1)c1cc(Cl)sc1Cl,12.2% (active)
8,Cc1cc(C)c(S(=O)(=O)c2ccc(F)cc2C)c(=O)[nH]1,0.432% (inactive)
9,COC(=O)C1(C)NC(c2ccc(C)cc2)C2C(=O)N(c3ccc(F)cc3)C(=O)C21 (stereo not given),1.36% (inactive)
10,Cc1[nH]n(-c2cccc(Cl)c2)c(=O)c1-c1ccc(Cl)cc1,12.1% (inactive)
11,COC(=O)N/N=C/c1ccc(-c2ccc(Cl)c(Cl)c2)o1,51.5% (active)
12,O=C1CCN(CCc2ccccc2)CCN1CCOc1ccccc1,10.9% (active)
13,CCc1ccc(N2CC(C(=O)Nc3ccc(S(=O)(=O)Nc4nccs4)cc3)CC2=O)cc1 (stereo not given),-3.18% (inactive)
14,COc1cccc(C(=O)NNS(=O)(=O)c2ccc(F)cc2)c1,11.3% (inactive)
15,Cn1c(SCC(=O)c2cccs2)nnc1-c1ccco1,29.8% (active)
16,N#C/C(=C(/O)COc1cccc2ccccc12)c1nc2ccccc2[nH]1,2.08% (inactive)
17,O=C(NCCc1ccccc1)c1ccc2c(c1)N(Cc1ccccc1)CCS2,38.6% (active)
18,C/C(CCC(=O)OC[C@H]1O[C@H](C#Cc2ccccc2)C=C[C@@H]1Oc1ccc(C)cc1)=N\OC[C@@H](O)[C@H]1O[C@@H]2OC(C)(C)O[C@@H]2[C@H]1O,1.29% (inactive)
19,C=C(C)c1cccc(C(C)(C)NC(=O)NC2CCCC2)c1,-2.37% (inactive)
20,C=CCOc1ccccc1/C=N/NC(=O)Cc1ccccc1,9.84% (inactive)
21,COc1cc(C)c(C(C)C)cc1S(=O)(=O)n1ccnc1,0.42% (inactive)
22,COc1ccc(NC(=O)C(C)SCc2ccccc2)cc1 (stereo not given),23% (inactive)
23,CSCC(=O)N1CCCC(C(=O)c2cc(F)ccc2F)C1 (stereo not given),5.48% (inactive)
24,O=C(NC(=S)Nc1ncccn1)c1ccccc1Br,14.4% (active)

row,SMILES,max response
1,CCOC(=O)C(NS(=O)(=O)c1ccc(C)cc1)(C(F)(F)F)P(=O)(OCC(C)C)OCC(C)C (stereo not given),-2.77% (inactive)
2,COc1ccc2[nH]c(=O)c(-c3noc(-c4ccc(F)cc4)n3)cc2c1,41% (active)
3,O=C(N/N=C/c1ccccc1O)/C(=C/c1ccccc1)CCO,16.6% (active)
4,COc1cccc(-n2cc(C(=O)O)c3ccccc3c2=O)c1,-2.23% (inactive)
5,Cc1[nH]c2ccccc2c1C(=O)COC(=O)C(C)C,17.9% (active)
6,Cc1cc(Cl)ccc1NC(=S)N1CCC(C(N)=O)(N2CCCCC2)CC1,-2.11% (inactive)
7,CCCC(C(=O)n1nc(C)cc1C)C(NS(=O)(=O)c1ccc(C)cc1)c1ccccc1 (stereo not given),8.08% (inactive)
8,CCOc1cccc(C(=O)Nc2cnn(Cc3ccccc3)c2)c1,8.38% (inactive)
9,C=Cn1cc[n+](CC(=O)c2ccc(OC)c(OC)c2)c1,-1.55% (inactive)
10,S=C(Nc1cccc(Cl)c1)Nc1ccc2cn[nH]c2c1,24.8% (active)
11,COc1ccc(CNC(=O)CN(Cc2ccc(Cl)cc2)S(C)(=O)=O)cc1,-2.61% (inactive)
12,CC1CCN(S(=O)(=O)c2ccc3c(ccn3CC(=O)O)c2)CC1,-6.07% (inactive)
13,CN1CCN(S(=O)(=O)c2cccc(C(=O)N3CCc4ccccc43)c2)CC1,-1.65% (inactive)
14,O=C(Nc1ccc(S(=O)(=O)N2CCOCC2)cc1)c1ccc2ncsc2c1,43.1% (active)
15,Cc1cccc(NC(=O)Cn2c(=O)n(Cc3ccccc3)c(=O)c3c(C)c(C)sc32)c1,-2.17% (inactive)
16,CCn1c(C)c(C)c2cc(C(=O)N3CCN(c4cccc(C)c4C)CC3)ccc21,-3.95% (inactive)
17,CCN(CC)C(=O)CC(c1ccc2c(c1)OCO2)c1c(OC)cc(OC)c2c(-c3ccccc3)cc(=O)oc12 (stereo not given),7.27% (inactive) and 12.1% (inactive)
18,CCn1cc(/C=C2/SC(=S)NC2=O)c(C)n1,2.94% (inactive)
19,COc1ccccc1OCc1ccc(C(=O)N2CCN(C)CC2)o1,1.3% (inactive)
20,O=C(NC1CC1)c1cccc(Br)c1,-2.43% (inactive)
21,Cc1ccc(S(=O)(=O)/N=C(\N)c2ccc(F)cc2)cc1,6.04% (inactive)
22,COc1ccc(S(=O)(=O)c2c[nH]c(=S)[nH]c2=O)cc1Cl,-3.71% (inactive)
23,COc1ccc(Cc2nnc(NC(=O)Cc3cccs3)s2)cc1,12.7% (inactive)
24,CCCn1c(C(C)Nc2nc(-c3ccc(C)cc3)cs2)nc2cc(Cl)c(N3CCCCC3)cc21 (stereo not given),-2.37% (inactive)

row,SMILES,max response
1,Cc1ccccc1C(=O)OC1OC(=O)C(Cl)=C1Nc1ccccc1 (stereo not given),0.412% (inactive)
2,O=C(CCCC(=O)N1CCN(c2cccc(Cl)c2)CC1)c1ccccc1,19.7% (active)
3,Cc1ccccc1CN1CCC(C(=O)Nc2ccc(Oc3cccnc3)cc2)CC1,1.17% (inactive)
4,O=C(NCCN1CCOCC1)Nc1cccc(Cl)c1,20.1% (inactive)
5,Cc1c(C(=O)NCCN(C)C)oc2ccc(S(=O)(=O)N3CCCC3)cc12,2.66% (inactive)
6,CCOC(=O)c1ccc(NC(=O)CSc2ncccn2)cc1,26.6% (active)
7,COc1ccc(C2/C=C\CN(Cc3ccco3)C(C)C(=O)N2Cc2ccc(F)cc2)cc1 (stereo not given),10.6% (inactive)
8,CC(C)(C)NC(=O)C(c1ccc(Cl)cc1)N(CCO)C(=O)c1snc(C(N)=O)c1N (stereo not given),-3.49% (inactive)
9,COC(=O)c1cn(CC(=O)NCc2cccs2)c2ccccc12,68.2% (active)
10,CCOC(=O)CSc1nnc(-c2cccc(Br)c2)o1,-2.27% (inactive)
11,CC(C)CNS(=O)(=O)c1ccc(OCC(=O)Nc2ccc3c(c2)OCO3)c(Cl)c1,5.31% (inactive)
12,CC/C(O)=C1\C(=O)CC(C)(C)CC1=NCCc1nc2ccccc2[nH]1,6.92% (inactive)
13,COC(=O)c1ccccc1NS(=O)(=O)c1ccc2[nH]c(=O)[nH]c2c1,-1.95% (inactive)
14,CCn1c(SCc2cccc(C(=O)O)c2)nnc1-c1ccc(Cl)cc1,-1.44% (inactive)
15,Cc1ccc(-c2csc(N(Cc3ccco3)C(=O)c3cccs3)n2)cc1,16.7% (active)
16,COc1ccc(-c2cc(=O)c3c(O)cc(O[C@@H]4O[C@H](CO[C@@H]5O[C@@H](C)[C@H](O)[C@@H](O)[C@H]5O)[C@@H](O)[C@H](O)[C@H]4O)cc3o2)cc1O,-0.55% (inactive)
17,COc1cc2ccccc2cc1C(=O)N(CCN(C)C)c1nc2c(F)cccc2s1,-3.64% (inactive)
18,CN(CCc1ccccc1)c1ccc([N+](=O)[O-])cn1,0.432% (inactive)
19,COc1ccc(C(CNC(=O)COc2ccccc2OC)N2CCCCC2)cc1 (stereo not given),-6.3% (inactive)
20,CCn1c(C)cc(=O)cc1-c1ccc(Cl)cc1,-3.63% (inactive)
21,O=C(COC(=O)c1ccccn1)Nc1cccc2ccccc12,-1.89% (inactive)
22,CCOc1ccc(-n2c(SCC(=O)Nc3cc(C(=O)O)ccc3Cl)nc3ccccc3c2=O)cc1,-4.94% (inactive)
23,COc1ccc(NC(=O)CN(C)S(=O)(=O)c2ccccc2)cc1OC,-1.84% (inactive)
